Source: PubChem BioAssay
Activity calls are given as the source filed them.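 How the source made its calls, unless noted: active means NADPH fluorescence slope more negative than the mean of all samples by about 3 SD, 99.7% confidence; inactive means the rest.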

Key:
[1] = inhibitors of TNFa-induced NFkB p65 translocation, primary screen, imaging, HUVEC, MLSMR starter and 10KST1 sets (AID 438;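 active means inhibition above 20% together with a positive visual image hit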;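 further: compound added about 3h40 before a 20 min TNFalpha stimulation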;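 on inhibition: signal is the nuclear over cytoplasmic p65 intensity ratio per well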); details: HUVEC TNFa-induced p65 nuclear translocation; cell count: measured here: nuclei count (cytotoxicity indicator), at 2.08 µM; inhibition: at 2 µM, stronger effect = higher value, 0% TNFa-plus-vehicle, 100% no-TNFa wells
[2] = reduction of polyQ htt aggregates in cells – imaging, exon1htt(103Q)mCFP cells, high-content imaging, primary screen (AID 483;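 active means visual image review flags a hit and inhibition of aggregation exceeds 20%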;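 further: compound exposure lasted 3 days before fixation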;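 on nuclei count: percent of the per-plate median nuclei count of sample wells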); details: exon1htt(103Q)mCFP cell line, aggregate imaging, at 2 µM; inhibition of aggregation: stronger effect = higher value; nuclei count: measured here: cell count, toxicity
[3] = endothelial E-selectin expression blockers – imaging, HUVEC, immunofluorescence, MLSMR starter and 10KST1 sets, primary screen (AID 487;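 active means visually confirmed hit in the image check and inhibition above 20%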;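 on inhibition: signal is fraction of cell area covered by stained E-selectin grains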;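 on nuclei count: 100% = median nuclei count of all wells on the same plate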); details: HUVEC TNFalpha-induced E-selectin immunofluorescence imaging, at 2 µM; inhibition: stronger effect = higher value; nuclei count: measured here: cell number, toxicity
[4] = target: Voltage-gated potassium channel subunit beta-2 (Rattus norvegicus) (UniProt P62483); experiment: inhibitors of rat Kvbeta2 reductase activity – biochemical, NADPH fluorescence, primary screen (AID 622;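 active means fluorescence slope higher than the sample average by over 3 SD, cut at about -0.22 in these data, passing the limit was not always enough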;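 further: slope of raw intensity against log time taken from 70 to 1610 s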); details: recombinant KvBeta, 4-cyanobenzaldehyde reduction, at 10 µM, stronger effect = higher value
Sequence of Voltage-gated potassium channel subunit beta-2 (Rattus norvegicus) (P62483 whole entry, looked up): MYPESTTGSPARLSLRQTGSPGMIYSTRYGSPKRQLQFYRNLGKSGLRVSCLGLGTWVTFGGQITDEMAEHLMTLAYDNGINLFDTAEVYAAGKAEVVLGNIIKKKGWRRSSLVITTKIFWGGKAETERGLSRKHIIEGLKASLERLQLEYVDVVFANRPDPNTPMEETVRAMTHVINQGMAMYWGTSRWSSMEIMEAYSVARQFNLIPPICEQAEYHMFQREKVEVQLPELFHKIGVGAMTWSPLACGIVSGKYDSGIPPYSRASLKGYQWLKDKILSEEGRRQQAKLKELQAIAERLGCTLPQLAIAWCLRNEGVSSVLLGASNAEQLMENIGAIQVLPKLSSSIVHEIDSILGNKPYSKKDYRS

[5] = target: Voltage-gated potassium channel subunit beta-2 (Rattus norvegicus) (UniProt P62483); experiment: enhancers of rat Kvbeta2 NADPH turnover – biochemical, NADPH fluorescence, primary screen (AID 623); details: Recombinant KvBeta, NADPH fluorescence decrease slope, 10 min; at 10 µM; stronger effect = lower value;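 further: fluorescence intensity change per second fitted from 20 to 320 s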
[6] = target: Alpha-2C adrenergic receptor (Homo sapiens) (UniProt P18825); experiment: compounds altering alpha2C-coupled GIRK flux – cell-based, HEK293 alpha2C/GIRK1/2, thallium flux, primary screen (AID 624;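 active means fluorescence slope after compound addition differing from the mean of all screened samples at 99.7% confidence, in either direction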;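 further: slope of fluorescence ratio to pre-addition baseline per second over 15 to 24 s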); details: thallium flux BTC fluorescence, at 10 µM, actives lie on both sides
Sequence of Alpha-2C adrenergic receptor (Homo sapiens) (P18825 whole entry, looked up): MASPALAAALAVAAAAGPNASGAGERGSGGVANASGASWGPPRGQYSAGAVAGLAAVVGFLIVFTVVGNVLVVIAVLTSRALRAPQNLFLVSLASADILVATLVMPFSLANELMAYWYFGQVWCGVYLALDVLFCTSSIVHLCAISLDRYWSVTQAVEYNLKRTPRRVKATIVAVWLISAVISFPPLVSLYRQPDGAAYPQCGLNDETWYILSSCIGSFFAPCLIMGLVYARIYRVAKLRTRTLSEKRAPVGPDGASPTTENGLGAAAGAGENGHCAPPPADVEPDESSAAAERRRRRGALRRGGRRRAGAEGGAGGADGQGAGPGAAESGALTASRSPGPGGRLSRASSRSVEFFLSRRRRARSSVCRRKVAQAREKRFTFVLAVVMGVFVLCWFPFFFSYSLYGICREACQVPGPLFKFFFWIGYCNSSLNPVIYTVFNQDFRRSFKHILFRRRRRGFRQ

[7] = blockers of RIG-like receptor reporter activation – cell-based, Sendai virus stimulus, luciferase, 10K MLSCN set, TLR/RLR signaling modifier project, primary screen (AID 602276;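 active means inhibition at or above 50% at 10 µM; inactive means inhibition below 50%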;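 further: firefly luciferase from ISG56 promoter only with Renilla not read in this screen; 0% = Sendai virus plus DMSO and 100% = medium plus DMSO without virus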); details: HEK293 RL24 IRF3 luciferase reporter, at 10 µM, stronger effect = higher value
[8] = TLR3 IRF3 reporter activation blockers – cell-based, poly I:C stimulus, luciferase, 10K MLSCN set, primary screen (AID 602277;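 active means inhibition of the reporter signal at or above 50%; inactive means inhibition below 50%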); details: HEK293-TLR3 RL24 IRF3 luciferase reporter, at 10 µM, stronger effect = higher value

| SMILES | cell count [1] | inhibition [1] | inhibition of aggregation [2] | nuclei count [2] [%] | inhibition [3] | nuclei count [3] [%] | fluorescence slope [4] | NADPH fluorescence slope [5] | slope [6] | inhibition [7] | inhibition [8] |
| --- | --- | --- | --- | --- | --- | --- | --- | --- | --- | --- | --- |
| COCCn1c(SCC(=O)Nc2cccc(OC)c2)nnc1-c1ccc(Cl)cc1 | 467 | 6.7% (inactive) | 8.5% (inactive) | 94.1 | -19.6% (inactive) | 97.1 | -0.598 (inactive) | -2.9e-05 (inactive) | 0.00322 (inactive) | 16.4% (inactive) | 22.6% (inactive) |
| CC(=O)NC(Cc1c[nH]c2ccccc12)C(=O)OCC(=O)Nc1cc(C)on1 (stereo not drawn) | 505 | 9.6% (inactive) | 0.7% (inactive) | 110 | -0.6% (inactive) | 97.6 | -0.376 (inactive) | 1.5e-05 (inactive) | 0.00598 (inactive) | -5.34% (inactive) | 8.03% (inactive) |
| Cc1nc2ccc(CCO)cc2s1 | 419 | 8% (inactive) | 2.9% (inactive) | 93.2 | -162% (inactive) | 112 | -0.652 (inactive) | 3.1e-05 (inactive) | 0.00546 (inactive) | 5.43% (inactive) | 4.05% (inactive) |
| COc1ccc(Cl)cc1Nc1nc(NCCO)nc(N2CCCC2)n1 | 390 | -4.3% (inactive) | 5.8% (inactive) | 95.9 | -6% (inactive) | 112 | -0.595 (inactive) | -2.1e-05 (inactive) | 0.00689 (inactive) | 11.5% (inactive) | 16.2% (inactive) |
| O=C(NCC(c1cccnc1)N1CCN(c2ccc(F)cc2)CC1)c1ccc(F)cc1 (stereo not drawn) | 346 | 7.4% (inactive) | -9.9% (inactive) | 84 | -33.2% (inactive) | 96.5 | -0.596 (inactive) | -4.6e-05 (inactive) | 0.00545 (inactive) | 1.86% (inactive) | 6.23% (inactive) |
| CCCCCCc1ccc(-c2ncc(N)cn2)cc1 | 478 | 3.5% (inactive) | 26.5% (inactive) | 110 | -42.4% (inactive) | 109 | -0.509 (inactive) | 6.3e-06 (inactive) | 0.00484 (inactive) | -9.96% (inactive) | -78.9% (inactive) |
| COc1cc(C(=O)Nc2nc(-c3cccs3)cs2)cc(OC)c1OC | 475 | -4.8% (inactive) | -20.4% (inactive) | 98.7 | -18.4% (inactive) | 106 | -0.507 (inactive) | -6.5e-06 (inactive) | 0.00722 (inactive) | -6.01% (inactive) | -12% (inactive) |
| COc1ccc(NC(=O)N(C2CCCCC2)C2CCN(C(C)C)CC2)c(OC)c1 | 676 | -7.8% (inactive) | -12.8% (inactive) | 79.5 | -10.8% (inactive) | 109 | -0.518 (inactive) | 9.2e-06 (inactive) | 0.0051 (inactive) | 2.2% (inactive) | 15.1% (inactive) |
| COc1cccc(N(C(C)=O)c2nc(C)cc(C)c2C#N)c1 | 278 | 13.4% (inactive) | -28.3% (inactive) | 113 | -47.7% (inactive) | 102 | -0.557 (inactive) | -1.8e-05 (inactive) | 0.00529 (inactive) | 17.6% (inactive) | 28.7% (inactive) |
| Cc1cnc(NC(=O)CSc2nnc(COc3c(C)cccc3C)o2)s1 | 628 | 10.9% (inactive) | -2.5% (inactive) | 103 | -22.4% (inactive) | 121 | -0.537 (inactive) | -4.4e-05 (inactive) | 0.00686 (inactive) | 12.1% (inactive) | 39% (inactive) |
| Cc1sc2nc(CN3CCN(S(=O)(=O)c4cccc5nonc45)CC3)[nH]c(=O)c2c1C | 661 | -16.4% (inactive) | 11.8% (inactive) | 60.7 | -55.1% (inactive) | 116 | -0.411 (inactive) | -5.6e-05 (inactive) | 0.00421 (inactive) | 3.59% (inactive) | 1.1% (inactive) |
| CCC1CCCCN1C(=O)C1CC(c2cc(Cl)c(OC)cc2OC)=NO1 (stereo not drawn) | 411 | 6.8% (inactive) | 1.6% (inactive) | 108 | -8.7% (inactive) | 168 | -0.504 (inactive) | 2e-05 (inactive) | 0.00725 (inactive) | -1.49% (inactive) | -30.3% (inactive) |
| Cc1ccc(SC(C)c2nc(-c3ccccc3)no2)cc1 (stereo not drawn) | 283 | -7.5% (inactive) | 8.1% (inactive) | 105 | 51.9% (active) | 42.1 | -0.416 (inactive) | -4.5e-05 (inactive) | 0.00449 (inactive) | -11.7% (inactive) | -42.5% (inactive) |
| N#CCC(=O)N1CCn2c1nc1ccccc12 | 301 | -3.4% (inactive) | -20.8% (inactive) | 94.4 | -16.4% (inactive) | 101 | -0.492 (inactive) | -3.8e-05 (inactive) | 0.00588 (inactive) | 11.2% (inactive) | 24.2% (inactive) |
| CCCCOc1ccc(-c2ncc(Cl)cn2)cc1 | 469 | 3% (inactive) | 13.9% (inactive) | 98.8 | -10% (inactive) | 115 | -0.434 (inactive) | -6.7e-06 (inactive) | 0.00373 (inactive) | -30% (inactive) | -146% (inactive) |
| CCOC(=O)c1c(C)[nH]c(C)c1C(=O)COC(=O)CNC(=O)c1ccc(OCC)cc1 | 708 | -2.2% (inactive) | 5.2% (inactive) | 63.7 | -19.4% (inactive) | 104 | -0.456 (inactive) | 2.3e-05 (inactive) | 0.00496 (inactive) | 14.3% (inactive) | 28.6% (inactive) |
| Clc1cccc(-c2nnc3sc(-c4ccccc4)nn23)c1 | 625 | -3% (inactive) | -8% (inactive) | 108 | -30.8% (inactive) | 104 | -0.372 (inactive) | -5.3e-05 (inactive) | 0.0065 (inactive) | -35.9% (inactive) | -59.7% (inactive) |
| Cc1cccc(NC2SC(=O)N(c3ccccc3)C2=O)c1 (stereo not drawn) | 152 | -14.3% (inactive) | 11.5% (inactive) | 92.8 | 26.4% (inactive) | 80.9 | -0.377 (inactive) | 5.7e-06 (inactive) | 0.00476 (inactive) | -2.7% (inactive) | -12.1% (inactive) |
| Fc1cccc2sc(N3CCOCC3)nc12 | 255 | -8.3% (inactive) | 16.8% (inactive) | 68.5 | 6.6% (inactive) | 51.7 | -0.387 (inactive) | -3.9e-05 (inactive) | 0.00353 (inactive) | -10.5% (inactive) | -45.8% (inactive) |
| CCOc1ccc(N(CC(=O)Nc2ccc(C)c(C)c2)S(=O)(=O)c2c(C)noc2C)cc1 | 713 | 0% (inactive) | -19.3% (inactive) | 86.1 | -29% (inactive) | 100 | -0.554 (inactive) | -7.2e-07 (inactive) | 0.00659 (inactive) | 13.3% (inactive) | 27.5% (inactive) |
| COCCNC(=O)CC(NS(=O)(=O)c1ccc(NC(C)=O)cc1)C(C)C (stereo not drawn) | 435 | 6.5% (inactive) | -1.2% (inactive) | 105 | -122% (inactive) | 107 | -0.397 (inactive) | -7.5e-05 (inactive) | 0.00454 (inactive) | 8.34% (inactive) | 25.9% (inactive) |
| O=C(CN1CCCN(S(=O)(=O)c2ccc(F)cc2)CC1)Nc1ccccc1Br | 220 | -1.3% (inactive) | 2% (inactive) | 108 | -17.3% (inactive) | 118 | -0.504 (inactive) | 2.2e-05 (inactive) | 0.00558 (inactive) | 3.65% (inactive) | 9.12% (inactive) |
| CCOC(=O)Cc1nnc(NC(=O)c2ncn[nH]2)s1 | 343 | 0.2% (inactive) | -4.6% (inactive) | 99.8 | -5.5% (inactive) | 119 | -0.438 (inactive) | -5.2e-05 (inactive) | 0.00725 (inactive) | -0.284% (inactive) | 5.11% (inactive) |
| CC(C)(C)c1cc(CCC(=O)N2CCNCC2)c(C(C)(C)C)cc1O | 557 | -31.3% (inactive) | 18.7% (inactive) | 102 | -57% (inactive) | 101 | -0.411 (inactive) | -9e-05 (inactive) | 0.00515 (inactive) | 13.9% (inactive) | 27.5% (inactive) |
| N#Cc1cc2ccc(N3CCOCC3)cc2cc1C#N | 421 | -6.5% (inactive) | 9.5% (inactive) | 76.5 | -341% (inactive) | 103 | -0.0128 (active) | 1.2e-05 (inactive) | 0.00303 (inactive) | 7.25% (inactive) | 26.1% (inactive) |
| CC(C)(C)n1nnnc1CN1CCN(C2CCCC2)CC1 | 798 | -8.1% (inactive) | 9.7% (inactive) | 136 | -52.3% (inactive) | 107 | -0.472 (inactive) | -4.3e-05 (inactive) | 0.00587 (inactive) | -0.428% (inactive) | 21.3% (inactive) |
| FC(F)(F)c1cccc(N2CCN(c3nnnn3-c3ccccc3)CC2)c1 | 394 | -3.8% (inactive) | -1.6% (inactive) | 96.2 | -98.2% (inactive) | 112 | -0.647 (inactive) | 1.2e-05 (inactive) | 0.00945 (inactive) | 10.2% (inactive) | 2.35% (inactive) |
| Cc1ccc(NC(=O)CSc2nnc(Cc3cccn3C)n2-c2ccc(F)cc2)cc1 | 562 | 12.9% (inactive) | -6.4% (inactive) | 98.7 | -118% (inactive) | 91.3 | -0.586 (inactive) | -2.1e-06 (inactive) | 0.00658 (inactive) | 8.62% (inactive) | 23.7% (inactive) |
